Test results as given in PubChem BioAssay (NCATS).
Inconclusive results are not listed. Activity calls are given as the source filed them. Unless noted, calls come from the whole dose curve; as a rule, active = well fitted curve in either direction with a large enough effect (not every such curve was filed as active); inconclusive = small, poorly fitted or top-dose-only effect, or another doubt; inactive = flat fitted curve, though single readings scatter.

Tests used:
[1] = AP1 Signaling Pathway (AID 357); note: % is set by controls: 0 for no effect and ±100 for the full control effect
How it was run: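 In this screen, ME-180 cells in Opti-MEM with 0.5% dialyzed FBS received EC50 EGF and compound titrations for 5 h. AP-1 reporter beta-lactamase was detected via CCF4 ratio, giving AC50 for positive and negative modulators.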

[2] = molecular target: Cytochrome P450 1A2 (Homo sapiens) (UniProt P05177); test: p450-cyp1a2 (AID 410; calls by dose curve; note: potency is the fitted concentration of half-maximal effect;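 for activity change, negative = inhibition: -100% = full effect of reference inhibitor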)
Cytochrome P450 1A2 (Homo sapiens), sequence (P05177 whole entry, looked up): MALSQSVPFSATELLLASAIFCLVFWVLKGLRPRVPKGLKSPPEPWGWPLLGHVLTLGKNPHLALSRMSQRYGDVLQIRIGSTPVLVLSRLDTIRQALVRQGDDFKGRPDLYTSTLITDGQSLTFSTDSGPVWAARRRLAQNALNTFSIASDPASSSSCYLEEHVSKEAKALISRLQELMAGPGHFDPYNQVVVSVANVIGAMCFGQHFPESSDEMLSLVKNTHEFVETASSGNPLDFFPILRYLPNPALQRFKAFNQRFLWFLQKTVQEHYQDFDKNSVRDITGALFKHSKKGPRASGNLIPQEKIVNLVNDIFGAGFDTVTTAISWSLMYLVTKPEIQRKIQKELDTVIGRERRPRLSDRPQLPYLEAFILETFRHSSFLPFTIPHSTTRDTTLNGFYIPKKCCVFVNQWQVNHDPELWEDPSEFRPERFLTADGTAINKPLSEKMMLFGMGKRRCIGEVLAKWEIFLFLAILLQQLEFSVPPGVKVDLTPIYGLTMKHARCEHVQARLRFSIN
How it was run: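 Read-out is luminescence from luciferin produced by CYP1A2 demethylation of Luciferin-ME (100uM, at Km). Detection reagent stopped the 60 min NADPH-dependent reaction; signals were normalized to 57 uM furafylline.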

[3] = NFAT Signaling Pathway (AID 444); settings: Jurkat NFAT-bla M1, carbachol, beta-lactamase ratio, 5 h; at 17.2 µM (top of the series) unless noted;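 note: carbachol stimulus at about its EC50 of 1 µM final; % is set by controls: 0 for no effect and ±100 for the full control effect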
How it was run: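 Read-out: CCF4 FRET ratio (460 nm/530 nm) after 1 h RT dye loading, used for %activity and AC50 from titration series. Cells: Jurkat NFAT-β-lactamase/M1 line, treated with compound plus 1 uM carbachol for 5 h, 37 °C.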

[4] = Stat Signaling Pathway (AID 446);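 note: ME-180 cervical cancer cells given 40 pM IL-6 alongside compound; SIE-controlled beta-lactamase reporter measured as 460/530 nm FRET emission ratio; % is set by controls: 0 for no effect and ±100 for the full control effect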
How it was run: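 Normalization used AC90 stimulation (300 pM IL-6) and AC90 inhibition (125 nM pan-JAK inhibitor at 40 pM IL-6). The underlying signal is SIE-driven beta-lactamase in ME-180 cells after 5 h IL-6 exposure with compound.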

[5] = molecular target: Glucocorticoid receptor (Homo sapiens) (UniProt P04150); test: GR-GFP Redistribution (AID 450;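 active = compounds whose dose series gives a full or clear partial fitted curve of increased nuclear translocation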; note: potency is the fitted concentration of half-maximal effect); settings: U2OS GR-GFP nuclear translocation, laser cytometry, 2 h
Glucocorticoid receptor (Homo sapiens), sequence (P04150 whole entry, looked up, the tested form may be a part): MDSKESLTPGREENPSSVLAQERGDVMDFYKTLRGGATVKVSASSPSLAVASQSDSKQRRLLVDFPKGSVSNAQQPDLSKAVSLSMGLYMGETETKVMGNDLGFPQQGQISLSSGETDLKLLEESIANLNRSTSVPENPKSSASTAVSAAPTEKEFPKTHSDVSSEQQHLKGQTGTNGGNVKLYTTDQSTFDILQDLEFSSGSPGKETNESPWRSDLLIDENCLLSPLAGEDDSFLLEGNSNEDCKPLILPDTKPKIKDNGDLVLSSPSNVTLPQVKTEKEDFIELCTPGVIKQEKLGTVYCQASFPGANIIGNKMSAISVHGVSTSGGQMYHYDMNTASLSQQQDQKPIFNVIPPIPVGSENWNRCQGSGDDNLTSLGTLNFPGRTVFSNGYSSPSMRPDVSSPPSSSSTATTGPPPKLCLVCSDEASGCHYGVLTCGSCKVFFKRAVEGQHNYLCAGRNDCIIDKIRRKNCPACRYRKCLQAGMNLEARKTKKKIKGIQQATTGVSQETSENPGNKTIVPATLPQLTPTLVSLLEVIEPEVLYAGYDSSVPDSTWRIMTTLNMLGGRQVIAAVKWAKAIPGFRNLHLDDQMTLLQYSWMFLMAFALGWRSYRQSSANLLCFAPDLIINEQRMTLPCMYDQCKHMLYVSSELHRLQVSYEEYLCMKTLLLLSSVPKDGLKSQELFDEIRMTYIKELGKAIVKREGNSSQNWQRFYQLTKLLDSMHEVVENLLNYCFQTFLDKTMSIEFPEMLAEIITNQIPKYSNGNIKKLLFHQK

[6] = molecular target: Glucocorticoid receptor (Homo sapiens) (UniProt P04150); test: GR-EFC Redistribution (AID 451; calls by dose curve; note: potency is the fitted concentration of half-maximal effect); settings: CHO-K1 GR-EFC translocation, beta-gal luminescence, 2 h
How it was run: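 Translocation of GR-ED fusion to nuclear EA restores b-gal, read by luminescence after 1 h room-temperature detection. Engineered CHO-K1 biosensor cells, 1,000/well, exposed 2 h at 37 C to titrations up to 46 uM final.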

[7] = molecular target: Mitogen-activated protein kinase 10 (Mus musculus) (UniProt Q61831); test: JNK3 AlphaScreen Assay (AID 530);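 note: kinase came from lysate of stimulated human HepG2 cells; signal reports phosphorylation of biotinylated GST-cJun 1-79 at Ser73 with 10 µM ATP; % is set by controls: 0 for no effect and ±100 for the full control effect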
How it was run: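 Kinase buffer: 20 mM Tris-HCl pH 7.6, 10 mM MgCl2, 1 mM DTT, 0.1 mM Na3VO4, 0.01% Tween-20; ATP 10 uM. Substrate biotin-GST-cJun(1-79), enzyme from activated HepG2 lysates. Detection by Ser73 phospho-antibody AlphaScreen.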

[8] = molecular target: 3',5'-cyclic-AMP phosphodiesterase 4B (Homo sapiens) (UniProt Q07343); test: qHTS Assay for Inhibitors of PDE-IV (AID 607; active = well fitted activation curve with a large enough effect in the main read-out, with a control signal flat, not every such curve was filed as active; note: % of control where 0% means no effect)
3',5'-cyclic-AMP phosphodiesterase 4B (Homo sapiens), sequence (Q07343 whole entry, looked up): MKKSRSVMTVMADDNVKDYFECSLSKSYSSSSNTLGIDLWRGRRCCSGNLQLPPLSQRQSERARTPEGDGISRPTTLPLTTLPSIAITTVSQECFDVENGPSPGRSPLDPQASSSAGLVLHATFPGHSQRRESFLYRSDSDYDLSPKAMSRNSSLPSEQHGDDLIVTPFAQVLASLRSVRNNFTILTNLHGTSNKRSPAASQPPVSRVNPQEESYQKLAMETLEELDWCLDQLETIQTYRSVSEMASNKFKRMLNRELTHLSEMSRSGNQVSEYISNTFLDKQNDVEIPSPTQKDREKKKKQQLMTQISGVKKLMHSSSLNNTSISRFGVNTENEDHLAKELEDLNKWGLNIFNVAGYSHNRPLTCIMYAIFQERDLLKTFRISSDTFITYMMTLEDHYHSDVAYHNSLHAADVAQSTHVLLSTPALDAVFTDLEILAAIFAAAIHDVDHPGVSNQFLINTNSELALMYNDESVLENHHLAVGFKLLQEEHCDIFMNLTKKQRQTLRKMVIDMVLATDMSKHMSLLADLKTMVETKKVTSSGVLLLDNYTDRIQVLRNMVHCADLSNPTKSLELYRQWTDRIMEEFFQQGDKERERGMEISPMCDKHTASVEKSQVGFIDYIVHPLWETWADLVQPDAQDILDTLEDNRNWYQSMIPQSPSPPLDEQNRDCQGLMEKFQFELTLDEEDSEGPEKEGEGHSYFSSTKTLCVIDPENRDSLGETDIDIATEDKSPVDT
How it was run: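 HEK293 ACTOne cells with CNG channel (1000/well), endogenous PDE4; membrane potential dye, compounds up to 22.9 uM final. Fluorescence Ex 535/Em 590; RO 20-1724 (100 uM final) as reference.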

[9] = qHTS Assay for Lipid Storage Modulators (AID 1519; calls by dose curve); settings: Drosophila S3 cells, BODIPY lipid droplet/cell ratio, laser cytometry, cells loaded with oleic acid; for activity change, negative = inhibition: at 25.7 µM (top of the series)
How it was run: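 Cells seeded at 5,000 per well were treated with compounds over a concentration series and loaded with oleic acid (400 uM, as added). Lipid droplet fluorescence (488 nm excitation, 500-530 nm channel) was read by laser-scanning cytometry and normalized to 20 uM Triacsin C.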

[10] = molecular target: Luciferin 4-monooxygenase (Photinus pyralis) (UniProt P08659); test: Biochemical firefly luciferase enzyme assay for NPC (AID 624030; active = well fitted inhibition curve with a large enough effect;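 note: purified P. pyralis luciferase at 10 nM with luciferin and ATP substrate; 0% = DMSO and -100% = full luciferase inhibition by PTC124 control; nearly all actives have a fitted effect of over 70% in size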)
Luciferin 4-monooxygenase (Photinus pyralis), sequence (P08659 whole entry, looked up): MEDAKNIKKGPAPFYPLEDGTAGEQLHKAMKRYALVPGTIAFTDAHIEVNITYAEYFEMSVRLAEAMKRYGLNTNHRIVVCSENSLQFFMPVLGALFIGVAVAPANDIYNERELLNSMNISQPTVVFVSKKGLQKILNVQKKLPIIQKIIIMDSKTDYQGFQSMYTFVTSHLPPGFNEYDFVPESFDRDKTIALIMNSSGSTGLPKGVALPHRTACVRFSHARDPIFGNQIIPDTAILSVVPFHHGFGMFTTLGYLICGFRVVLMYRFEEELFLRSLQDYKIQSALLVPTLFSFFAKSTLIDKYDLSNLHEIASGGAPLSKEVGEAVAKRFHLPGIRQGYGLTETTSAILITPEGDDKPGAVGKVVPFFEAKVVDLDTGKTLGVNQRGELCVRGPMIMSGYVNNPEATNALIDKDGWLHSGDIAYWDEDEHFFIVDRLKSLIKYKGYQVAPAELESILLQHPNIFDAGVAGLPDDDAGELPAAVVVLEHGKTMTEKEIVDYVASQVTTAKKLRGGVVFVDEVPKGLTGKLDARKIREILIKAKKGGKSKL
How it was run: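 Direct inhibition of firefly luciferase enzyme (10 nM final, 50 mM Tris Acetate) assessed by luminescence within 5 minutes. Percent activity scaled between DMSO and PTC124 positive control, with concentration-effect curves classified by fit quality and response.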

[11] = qHTS profiling for inhibitors of Plasmodium falciparum proliferation (AID 504749; active = well fitted inhibition curve with a large enough effect;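 note: 0% = DMSO vehicle and full inhibition = artemisinin control; nearly all actives have a fitted effect of over 60% in size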); settings: P. falciparum in erythrocytes, SYBR Green DNA, 72 h, at 12.8 µM (top of the series)
How it was run: (§1)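 In a 72 h erythrocytic culture (37 C, humidified, 5% CO2) at 2.5% hematocrit and 0.3% starting parasitemia, compounds were tested; SYBR Green I in detergent lysis buffer stained parasite DNA overnight.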

C2A = test: as above; settings: P. falciparum in erythrocytes, SYBR Green DNA, 72 h; series mostly up to 12.8 µM
How it was run: as §1

CP217 = test: as above; settings: P. falciparum in erythrocytes, SYBR Green DNA, 72 h; series mostly up to 12.8 µM
How it was run: as §1

CP238 = test: as above; settings: P. falciparum in erythrocytes, SYBR Green DNA, 72 h; series mostly up to 12.8 µM
How it was run: as §1

CP250 = test: as above; settings: P. falciparum in erythrocytes, SYBR Green DNA, 72 h; series mostly up to 12.8 µM
How it was run: as §1

FAB9 = test: as above; settings: P. falciparum in erythrocytes, SYBR Green DNA, 72 h; series mostly up to 12.8 µM
How it was run: as §1

JCK = test: as above; settings: P. falciparum in erythrocytes, SYBR Green DNA, 72 h; series mostly up to 12.8 µM
How it was run: as §1

PC49 = test: as above; settings: P. falciparum in erythrocytes, SYBR Green DNA, 72 h; series mostly up to 12.8 µM
How it was run: as §1

SC27B = test: as above; settings: P. falciparum in erythrocytes, SYBR Green DNA, 72 h; series mostly up to 12.8 µM
How it was run: as §1

[12] = molecular target: Ubiquitin carboxyl-terminal hydrolase 1 (Homo sapiens) (UniProt O94782); test: Inhibitors of USP1/UAF1: Pilot qHTS (AID 504865; active = well fitted inhibition curve with a large enough effect;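 note: rhodamine fluorescence freed from ubiquitin-rhodamine substrate followed over time; top concentration of the series differs between compounds; % is set by controls: 0 for no effect and ±100 for the full control effect; nearly all actives have a fitted effect of over 35% in size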)
Ubiquitin carboxyl-terminal hydrolase 1 (Homo sapiens), sequence (O94782 whole entry, looked up): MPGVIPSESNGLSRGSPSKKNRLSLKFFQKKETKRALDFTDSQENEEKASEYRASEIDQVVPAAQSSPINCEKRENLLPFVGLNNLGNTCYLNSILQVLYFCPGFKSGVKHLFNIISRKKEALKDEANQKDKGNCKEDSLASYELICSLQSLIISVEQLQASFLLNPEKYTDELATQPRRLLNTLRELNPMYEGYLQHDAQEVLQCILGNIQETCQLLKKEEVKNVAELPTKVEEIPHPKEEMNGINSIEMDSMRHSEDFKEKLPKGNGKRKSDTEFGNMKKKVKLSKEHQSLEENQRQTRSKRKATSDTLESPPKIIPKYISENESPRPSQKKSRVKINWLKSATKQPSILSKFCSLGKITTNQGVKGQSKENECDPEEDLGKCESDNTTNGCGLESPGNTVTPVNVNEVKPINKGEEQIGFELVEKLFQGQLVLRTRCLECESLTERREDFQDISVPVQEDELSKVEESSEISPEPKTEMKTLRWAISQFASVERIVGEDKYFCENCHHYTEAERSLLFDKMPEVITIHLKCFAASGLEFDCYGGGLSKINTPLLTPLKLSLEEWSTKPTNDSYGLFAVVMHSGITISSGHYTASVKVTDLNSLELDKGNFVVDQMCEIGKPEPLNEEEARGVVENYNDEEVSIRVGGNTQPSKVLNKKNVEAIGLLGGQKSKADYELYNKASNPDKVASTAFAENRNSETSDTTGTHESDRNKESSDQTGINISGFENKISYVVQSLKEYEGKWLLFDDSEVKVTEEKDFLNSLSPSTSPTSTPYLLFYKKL
How it was run: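 Enzyme-free wells gave the negative control, while test wells held 1nM USP1/UAF1 preincubated with compound for 15 min at room temperature. Ub-Rho at 150nM final started the reaction, and fluorescence at 480/540 nm was recorded kinetically.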

[13] = measured here: cell count channel max response
[14] = measured here: lipid channel max response

CCC(=O)O[C@@]1(C(=O)CCl)[C@@H](C)C[C@@H]2[C@H]3CCC4=CC(=O)C=C[C@@]4(C)[C@]3(F)[C@@H](O)C[C@@]21C
-18.1%: max response [9, 13]
-15.8%: max response [9, 14]
inactive: outcome [1] | Potency [2] | activity change, negative = inhibition [3] -1.76% | outcome [4] | Potency [7] | outcome [8] | activity change, negative = inhibition [9] -3.93%
active: Potency [5] 0.000621 µM | Potency [6] < 5.9e-06 µM

COCC(=O)Nc1c(I)c(C(=O)NC[C@@H](O)CO)c(I)c(C(=O)N(C)C[C@@H](O)CO)c1I
inactive: outcome [1] | Potency [2] | activity change, negative = inhibition [3] 3.09% | outcome [4] | Potency [7] | outcome [8] | activity change, negative = inhibition [9] -0.947% | Potency [10] | activity, negative = inhibition ([11]; parasite line A) -0.503% | activity, negative = inhibition ([11]; parasite line B) -0.0954% | Potency (C2A) | Potency (CP217) | Potency (CP238) | Potency (CP250) | Potency (FAB9) | Potency (JCK) | Potency (PC49) | Potency (SC27B)
-9.01%: max response [9, 14]
-5.27%: max response [9, 13]

NC(=O)N/N=C\c1ccc([N+](=O)[O-])o1
inactive: outcome [1] | activity change, negative = inhibition [3] -5.34% | outcome [4] | Potency [5] > 20.6 µM | Potency [6] > 20.6 µM | Potency [7] | outcome [8] | activity change, negative = inhibition [9] 0.117% | Potency [12]
-2.81%: max response [9, 13]
active: Potency [2] 12.6 µM
-1.91%: max response [9, 14]

NC[C@@H]1O[C@H](O[C@@H]2[C@H](O[C@@H]3O[C@H](CO)[C@@H](COC[C@H]4O[C@@H](CN)[C@@H](O)[C@@H](O)[C@@H]4N)[C@@H]3O)[C@@H](O)[C@@H](N)C[C@H]2N)[C@@H](N)[C@H](O)[C@@H]1O
2.23%: max response [9, 14]
1.11%: max response [9, 13]
inactive: outcome [1] | Potency [2] | activity change, negative = inhibition [3] -1.32% | outcome [4] | Potency [5] > 20.6 µM | Potency [6] > 20.6 µM | Potency [7] | outcome [8] | activity change, negative = inhibition [9] -1.17% | Potency [12]

C#C[C@]1(O)CC[C@@H]2[C@H]3CCc4cc(OC)ccc4[C@@H]3CC[C@@]21C
-16.7%: max response [9, 14]
-15.5%: max response [9, 13]
active: Potency [2] 0.501 µM
inactive: outcome [1] | activity change, negative = inhibition [3] -23.4% | outcome [4] | Potency [6] > 20.6 µM | Potency [7] | outcome [8] | activity change, negative = inhibition [9] -2.31% | Potency [12]

C[N+]1(C)C[C@@H](O)C[C@@H]1C(=O)[O-]
-3.42%: max response [9, 14]
inactive: outcome [1] | Potency [2] | activity change, negative = inhibition [3] -11.1% | outcome [4] | Potency [5] > 20.6 µM | Potency [6] > 20.6 µM | Potency [7] | outcome [8] | activity change, negative = inhibition [9] -1.53% | Potency [12]
-1.48%: max response [9, 13]

CC(=O)[C@@H]1CC[C@@H]2[C@@H]3C[C@H](C)C4=CC(=O)CC[C@@]4(C)[C@H]3[C@H](O)C[C@]21C
-5.95%: max response [9, 13]
active: Potency [5] 0.0015 µM
inactive: outcome [1] | Potency [2] | activity change, negative = inhibition [3] -5.99% | outcome [4] | outcome [8] | activity change, negative = inhibition [9] -5.46% | Potency [10] | activity, negative = inhibition ([11]; parasite line A) 0.756% | activity, negative = inhibition ([11]; parasite line B) -6.03% | Potency (C2A) | Potency (CP217) | Potency (CP238) | Potency (CP250) | Potency (FAB9) | Potency (JCK) | Potency (PC49) | Potency (SC27B)
-15.5%: max response [9, 14]

C[C@@]12CC[C@@H]3c4ccc(O)cc4CC[C@H]3[C@H]1C[C@@H](O)[C@H]2O
-5.07%: max response [9, 13]
inactive: outcome [1] | Potency [2] | activity change, negative = inhibition [3] -13% | outcome [4] | Potency [5] > 20.6 µM | Potency [6] > 20.6 µM | Potency [7] | outcome [8] | activity change, negative = inhibition [9] -1.89% | Potency [12]
-7.07%: max response [9, 14]

CC(=O)c1cc2ccccc2oc1=O
active: Potency [2] 0.2 µM
inactive: outcome [1] | activity change, negative = inhibition [3] -3.16% | outcome [4] | Potency [5] > 20.6 µM | Potency [6] > 20.6 µM | Potency [7] | outcome [8] | activity change, negative = inhibition [9] -3.99%
-18.4%: max response [9, 14]
-14%: max response [9, 13]

COc1c2c(nc3ccccc13)O[C@H]([C@@](C)(O)CO)C2
active: Potency [2] 12.6 µM
inactive: outcome [1] | activity change, negative = inhibition [3] -17.9% | outcome [4] | Potency [5] > 20.6 µM | Potency [6] > 20.6 µM | Potency [7] | outcome [8] | activity change, negative = inhibition [9] 1.14% | Potency [12]
-17.8%: max response [9, 13]
-15.2%: max response [9, 14]

O=C(O)c1cc2ccccc2c(Cc2cc3ccccc3c(C(=O)O)c2O)c1O (tested in a mixture with another compound)
-4.55%: max response [9, 14]
-8.55%: max response [9, 13]
inactive: outcome [1] | Potency [2] | activity change, negative = inhibition [3] -23% | outcome [4] | Potency [5] > 20.6 µM | Potency [6] > 20.6 µM | Potency [7] | outcome [8] | activity change, negative = inhibition [9] 1.36%

Cc1onc(-c2c(Cl)cccc2Cl)c1C(=O)N[C@H]1C(=O)N2[C@H]1SC(C)(C)[C@H]2C(=O)O
-4.28%: max response [9, 14]
inactive: outcome [1] | Potency [2] | activity change, negative = inhibition [3] -5.49% | outcome [4] | Potency [5] > 20.6 µM | Potency [6] > 20.6 µM | Potency [7] | outcome [8] | activity change, negative = inhibition [9] -2.5% | Potency [12]
-2.7%: max response [9, 13]

COc1ccc2nccc(C(=O)O)c2c1
inactive: outcome [1] | Potency [2] | activity change, negative = inhibition [3] -15.8% | outcome [4] | Potency [5] > 20.6 µM | Potency [6] > 20.6 µM | Potency [7] | outcome [8] | activity change, negative = inhibition [9] 2.98%
-10.5%: max response [9, 13]
-9.32%: max response [9, 14]
